FGF22 binding: binders of human FGF22 protein, primary screen, FGF22 synaptogenesis inhibitor project, biophysical, thermal shift, single point | Fibroblast growth factor 22 (Homo sapiens), Q9HCT0 | recombinant FGF22 thermal shift, SYPRO orange fluorescence; percent of sucrose octasulfate shift, DMSO zero | activity (Tm shift, normalised), % at 9.99 µM | hit rate 1.5% among 340,000;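 active means mean Tm shift, scaled 0 neutral to 100 positive control, at about 1.3% or above, every replicate too, limit read from the data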
Target sequence (Q9HCT0 whole entry, looked up): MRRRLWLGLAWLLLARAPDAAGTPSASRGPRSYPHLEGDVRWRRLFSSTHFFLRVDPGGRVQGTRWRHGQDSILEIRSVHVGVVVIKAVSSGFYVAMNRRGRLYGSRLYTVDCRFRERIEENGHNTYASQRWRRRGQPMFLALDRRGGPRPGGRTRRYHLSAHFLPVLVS
RAD52 anneal inh: RAD52 DNA annealing inhibitors, primary screen, biochemical, FRET, single point, set 2. hit rate 0.46% among 360,000. recombinant RAD52 DNA annealing, FRET fluorescence. inhibition, % at 18.7 µM. DNA repair protein RAD52 homolog (Homo sapiens), P43351;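 active means every replicate showing at least 50% inhibition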
Target sequence (P43351 whole entry, looked up): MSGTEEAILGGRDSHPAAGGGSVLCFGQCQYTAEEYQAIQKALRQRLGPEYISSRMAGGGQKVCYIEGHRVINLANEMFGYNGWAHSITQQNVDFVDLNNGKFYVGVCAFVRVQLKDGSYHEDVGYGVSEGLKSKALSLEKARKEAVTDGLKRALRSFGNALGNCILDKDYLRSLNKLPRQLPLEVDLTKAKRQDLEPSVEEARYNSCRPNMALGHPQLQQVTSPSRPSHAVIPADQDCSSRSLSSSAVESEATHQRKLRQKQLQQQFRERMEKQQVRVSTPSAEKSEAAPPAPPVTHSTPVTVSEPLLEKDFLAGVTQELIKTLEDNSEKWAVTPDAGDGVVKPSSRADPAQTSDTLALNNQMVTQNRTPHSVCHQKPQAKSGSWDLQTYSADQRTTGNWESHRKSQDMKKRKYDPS
ERAP1 HTS inh: human ERAP1 aminopeptidase inhibitors, primary screen, biochemical, single point, plate reader; Endoplasmic reticulum aminopeptidase 1 (Homo sapiens), Q9NZ08; recombinant ERAP1, Leu-AMC fluorescence, 60 min; inhibition, % at 10.7 µM; hit rate 0.15% among 340,000;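 active means mean replicate inhibition of at least 30%, or all replicates individually reaching that 30% level; inactive means mean below 30% and not every replicate reaching it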;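 further: 0% = neutral control wells and 100% = L-leucinethiol positive control wells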
DENV2 CPE rescue: inhibitors of DENV2 cytopathic effect, primary screen, cell-based, plate reader, single concentration. DENV2-infected cells, cytopathic effect rescue. CPE inhibition, % at 9.99 µM. hit rate 1.7% among 350,000. AID 651640, 2012; in the data active means CPE inhibition above about 20%, passing the limit was not always enough; tested in BHK-21 cells;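 further: 0% = median of neutral control wells and 100% = median of positive control wells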
MLL AF4-AF9 inh: inhibitors of AF4 peptide binding to AF9, primary screen, biochemical, AlphaScreen, biotin-AF4 peptide, FLAG-AF9, single point. Protein AF-9 (Homo sapiens), P42568. inhibition, % at 10 µM. hit rate 0.47% among 350,000;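 active means every replicate reaching a set inhibition limit, whatever the replicate mean, cut at about 25% in these data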;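 further: 0% = plate neutral control median and 100% = total signal loss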
* marks the source's active call; other numbers are inactive results; ! = a repeat was not active. Hits are enriched below; roughly 4% of the tested compounds scored in any of these assays.

Results for Cc1ccc(-c2csc(NC(=O)c3ccc(S(=O)(=O)N4CCc5ccccc54)cc3)n2)cc1 ?
FGF22 binding: 0; RAD52 anneal inh: -9; ERAP1 HTS inh: -1; DENV2 CPE rescue: 25*; MLL AF4-AF9 inh: 4

What do the screens show for `COCC(=O)N1CC2(CCN(Cc3ccccc3)CC2)c2c(n(C)c3cc(OC)ccc23)[C@H]1CO`?
FGF22 binding: 0; RAD52 anneal inh: 10; ERAP1 HTS inh: -3; DENV2 CPE rescue: inconclusive; MLL AF4-AF9 inh: -1

How did O=C(C1CCCC1)N1CC[C@@H]2[C@@H](CO)Nc3ccc(-c4cccc(F)c4)cc3[C@@H]21 do in these assays?
RAD52 anneal inh: -8; ERAP1 HTS inh: 0; DENV2 CPE rescue: -9; MLL AF4-AF9 inh: 25*

How did Cc1noc(C)c1NC(=O)Nc1ccc2c(c1)C(=O)N([C@H](C)CO)C[C@@H](C)[C@H](CN(C)S(=O)(=O)c1ccc(F)cc1)O2 do in these assays?
FGF22 binding: 0; RAD52 anneal inh: -9; ERAP1 HTS inh: 3; DENV2 CPE rescue: 86*; MLL AF4-AF9 inh: -1

What do the screens show for `COc1ccc2c3c(n(C)c2c1)[C@@H](CO)N(C(=O)c1ccccn1)CC31CCN(C(=O)c2ccccn2)CC1`?
FGF22 binding: 0; RAD52 anneal inh: 2; ERAP1 HTS inh: -6; DENV2 CPE rescue: 1; MLL AF4-AF9 inh: -2

How did COc1cc(OC)cc(C(=O)N2CCN(Cc3ccccc3Br)CC2)c1 do in these assays?
FGF22 binding: 43*; RAD52 anneal inh: -2; ERAP1 HTS inh: 1; DENV2 CPE rescue: -3; MLL AF4-AF9 inh: -1

Results for COc1cccc(-c2ccc([C@@H]3[C@H]4CN(C(=O)C5CCC5)CC(=O)N4[C@H]3CO)cc2)c1 ?
RAD52 anneal inh: 5; ERAP1 HTS inh: -1; DENV2 CPE rescue: 12; MLL AF4-AF9 inh: -7

Results for COc1ccc(-c2ccc(C3[C@@H]4CN(C(=O)Nc5ccccc5F)C[C@H]3N4)cc2)cc1 (stereo not given in full) ?
RAD52 anneal inh: 38; ERAP1 HTS inh: 1; DENV2 CPE rescue: 3; MLL AF4-AF9 inh: -1

What do the screens show for `COc1ccc(C(=O)N2CCNC(=O)C2CC(=O)Nc2cccc(Cl)c2Cl)cc1` (stereo not given)?
FGF22 binding: 1; RAD52 anneal inh: 7; ERAP1 HTS inh: -4; DENV2 CPE rescue: 89*; MLL AF4-AF9 inh: -1

How did CCS(=O)(=O)Nc1ccc2c(c1)C(=O)N(C)C[C@@H](OC)[C@@H](C)CN(Cc1nccs1)[C@H](C)CO2 do in these assays?
MLL AF4-AF9 inh: -1

How did CCOC(=O)C1=C[C@@H](c2ccccc2)N(S(=O)(=O)c2ccc(C)cc2)[C@H]1c1cccc(Cl)c1 do in these assays?
FGF22 binding: 0; RAD52 anneal inh: -13; ERAP1 HTS inh: -4; DENV2 CPE rescue: 30*; MLL AF4-AF9 inh: -2

What do the screens show for `CCCC(=O)N1CCC2(CC1)CN(C(=O)CC1CC1)[C@@H](CO)c1c2c2ccc(OC)cc2n1C`?
FGF22 binding: 0; RAD52 anneal inh: 5; ERAP1 HTS inh: 1; DENV2 CPE rescue: 3; MLL AF4-AF9 inh: -2

Results for C[C@@H]1CN([C@@H](C)CO)C(=O)Cc2cc(NC(=O)CCCCCC(=O)Nc3ccccc3N)ccc2O[C@H]1CN(C)S(=O)(=O)c1ccccc1 ?
FGF22 binding: 0; RAD52 anneal inh: -4; ERAP1 HTS inh: -1; DENV2 CPE rescue: -5; MLL AF4-AF9 inh: -1

What do the screens show for `Cc1cc(=O)[nH]c2c3ccccc3nn12`?
FGF22 binding: 44*; RAD52 anneal inh: -3; ERAP1 HTS inh: -3; DENV2 CPE rescue: 5; MLL AF4-AF9 inh: -1

Results for CCCCn1c(=O)c(CC(C)=O)nc2ccccc21 ?
FGF22 binding: 44*; RAD52 anneal inh: -45; ERAP1 HTS inh: -3; DENV2 CPE rescue: -8; MLL AF4-AF9 inh: 0

How did COc1cccc(CN2CC3(CN(C)C3)c3c([nH]c4cc(OC)ccc34)[C@H]2CO)c1 do in these assays?
RAD52 anneal inh: 46; ERAP1 HTS inh: 0; DENV2 CPE rescue: 0; MLL AF4-AF9 inh: 8

Results for CCCN1CCC(=O)N([C@H](COc2ccccc2)CC(C)C)CC1 ?
FGF22 binding: 0; RAD52 anneal inh: -8; DENV2 CPE rescue: 0; MLL AF4-AF9 inh: 1

What do the screens show for `C[C@@H]1CN([C@H](C)CO)C(=O)c2cc(NS(=O)(=O)c3ccc(F)cc3)ccc2O[C@@H]1CN(C)S(=O)(=O)c1cccs1`?
FGF22 binding: -1; RAD52 anneal inh: -5; ERAP1 HTS inh: -3; DENV2 CPE rescue: -4; MLL AF4-AF9 inh: -2

How did COc1cccc(CN2[C@@H](CO)[C@@H](c3ccccc3)C23CN(C(=O)C2CCOCC2)C3)c1 do in these assays?
FGF22 binding: 0; RAD52 anneal inh: -47; ERAP1 HTS inh: -2; DENV2 CPE rescue: -2; MLL AF4-AF9 inh: -1

How did O=C(Nc1nnc(-c2cccs2)o1)c1ccc(S(=O)(=O)N2CCOCC2)cc1 do in these assays?
FGF22 binding: 44*; RAD52 anneal inh: -24; ERAP1 HTS inh: -2; DENV2 CPE rescue: -2; MLL AF4-AF9 inh: 4

What do the screens show for `COc1cccc(/C=C2/NC(=O)NC2=O)c1OCC(=O)Nc1ccccc1`?
FGF22 binding: 43*; RAD52 anneal inh: 0; ERAP1 HTS inh: -1; DENV2 CPE rescue: 8; MLL AF4-AF9 inh: -1

How did Nc1ccc2cc3ccccc3cc2c1 do in these assays?
FGF22 binding: 0; RAD52 anneal inh: 1; ERAP1 HTS inh: 3; DENV2 CPE rescue: -14

How did O=C(C[C@H]1CC[C@@H](NC(=O)Nc2ccc3c(c2)OCO3)[C@H](CO)O1)NCc1ccc2c(c1)OCO2 do in these assays?
FGF22 binding: 0; RAD52 anneal inh: 1; ERAP1 HTS inh: 1; DENV2 CPE rescue: -7; MLL AF4-AF9 inh: 0

What do the screens show for `Cc1ccc(NC(=O)c2cccs2)cc1[N+](=O)[O-]`?
FGF22 binding: 44*; RAD52 anneal inh: -3; ERAP1 HTS inh: 5; DENV2 CPE rescue: 8; MLL AF4-AF9 inh: 3

Results for C[C@@H]1CN([C@@H](C)CO)S(=O)(=O)c2ccc(/C=C/c3ccccc3)cc2O[C@H]1CN(C)C(=O)NC1CCCC1 ?
FGF22 binding: 0; RAD52 anneal inh: -14; ERAP1 HTS inh: 0; DENV2 CPE rescue: 13; MLL AF4-AF9 inh: 8

Results for O=C(N[C@@H]1CC[C@@H](CCNS(=O)(=O)c2cccc(Cl)c2)O[C@H]1CO)c1ccccc1 ?
FGF22 binding: 0; RAD52 anneal inh: -8; ERAP1 HTS inh: 1; DENV2 CPE rescue: 77*; MLL AF4-AF9 inh: 0

Results for C[C@@H]1CN([C@@H](C)CO)C(=O)c2cc(C#CCN(C)C)cnc2O[C@@H]1CN(C)Cc1ccc(F)cc1 ?
FGF22 binding: 0; RAD52 anneal inh: 3; ERAP1 HTS inh: -3; DENV2 CPE rescue: -2; MLL AF4-AF9 inh: 10

How did O=C(N/C(=C/c1ccccc1)C(=O)N1CCOCC1)c1ccc([N+](=O)[O-])cc1 do in these assays?
FGF22 binding: 0; RAD52 anneal inh: -17; ERAP1 HTS inh: -1; MLL AF4-AF9 inh: 0

Bioassay records from PubChem BioAssay.
